Only some compounds are listed: those with a hit (about 2.5% of all), similar ones and a draw of the others.
Cruzain noTriton – blocks cruzain activity in detergent-free assay; Potency, µM, for the others: max response, negative = inhibition, hits mostly inhibitors; 2.3% of 200,000 active; purified cruzain, Z-FR-AMC fluorescence, no detergent; P25779;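 note: plate controls were enzyme without inhibitor for no effect and buffer without enzyme for full effect; nearly all actives have a fitted effect of over 40% in size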
Target sequence (P25779 123-467 limits assumed): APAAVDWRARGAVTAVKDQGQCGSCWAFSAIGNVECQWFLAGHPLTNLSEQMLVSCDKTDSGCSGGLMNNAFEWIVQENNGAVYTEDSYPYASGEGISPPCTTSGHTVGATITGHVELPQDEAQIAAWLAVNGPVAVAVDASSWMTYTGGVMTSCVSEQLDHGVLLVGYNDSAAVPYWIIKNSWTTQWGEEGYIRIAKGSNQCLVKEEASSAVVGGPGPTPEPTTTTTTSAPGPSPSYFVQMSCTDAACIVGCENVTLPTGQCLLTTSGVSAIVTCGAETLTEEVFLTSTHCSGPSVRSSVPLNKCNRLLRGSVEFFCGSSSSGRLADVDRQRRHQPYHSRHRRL
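Purified cruzain at 1.5 nM, pre-incubated 15 min with compound at room temperature in 100 mM sodium acetate pH 5.5, 5 mM DTT, 0.00005% Triton X-100. Reaction started with 2 uM Z-FR-AMC; AMC fluorescence increase over 60 s gives rate.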
Cruzain inh Det – inhibitors of Trypanosoma cruzi cruzain with detergent; P25779; purified cruzain, Z-FR-AMC fluorescence, 0.01% Triton; Potency, µM, for inactives: max response, negative = inhibition, usual class: inhibitors; 0.43% of 200,000 active;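 note: plate controls were neutral wells for no effect and buffer without enzyme for full effect; nearly all actives have a fitted effect of over 40% in size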
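Z-FR-AMC hydrolysis (2 uM substrate) by cruzain (1.5 nM) monitored kinetically at ex 360/em 450 nm after 15 min room-temperature compound exposure; 0.01% Triton X-100, pH 5.5, 5 mM DTT.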
* hit, by the source's call; ? = inconclusive; ! = repeats disagree. Calls come from the whole dose curve; as a rule, active = well fitted curve in the direction sought with a large enough effect; inconclusive = small, poorly fitted or top-dose-only effect, or another doubt; inactive = no such curve, though single readings can be large; an effect the other way counts as inactive or inconclusive. Potency is the fitted concentration of half-maximal effect.

SMILES	Cruzain noTriton	Cruzain inh Det
O=C(CSCc1nc2ccccc2[nH]1)Nc1ccc2ccccc2c1	?	-22.0%
Cc1ccc(S(=O)(=O)c2c(Nc3cc(C)ccc3C)sc(C(=O)c3ccc4c(c3)OCO4)c2N)cc1	-27.0%	9.2%
CC[C@@H]1C(c2cccc(Cl)c2)=NN(c2ccc(Br)cc2)[C@H]1C(=O)N1CCOC1=O	?	-2.7%
CC(CO)(CO)N=Cc1cc(I)cc(I)c1O	-1.1%	0.5%
C#C[C@@]1(O)CC[C@@H]2[C@@H]3CCC4=CC(=O)CC[C@@H]4[C@H]3CC[C@]21C	-3.2%	0.1%
COc1ccc(CNC(=O)c2c(Nc3ccccc3C)sc(C(=O)c3ccccc3)c2N)cc1	?	-0.3%
Clc1ccc(C2=Nn3c(nnc3-c3cccs3)SC2)cc1	7.94µM*	-8.6%
O=C1CN(C(=O)c2ccc(S(=O)(=O)N3CCCC3)cc2)C(c2ccccc2)c2cc(Br)ccc2N1 (configuration not stated)	5.9%	-4.4%
CCOc1cccc2sc(N(Cc3cccnc3)C(=O)c3ccc(C#N)cc3)nc12	?	-6.9%
C=CCC(C)(O)C#Cc1ccccc1 (configuration not stated)	-2.8%	3.3%
N#Cc1ccsc1NC(=O)CSc1ncn[nH]1	-4.9%	5.1%
CCn1c(C)cc(/C=C2\NC(=O)N(CC(=O)Nc3cccc(C)c3)C2=O)c1C	?	0.7%
CC1(C)CC2CC(C)(CN2C(=O)COC(=O)c2cc(Cl)cc(Cl)c2N)C1 (configuration not stated)	0.1%	-8.2%
CN1CCN(c2ncc3nc(-c4ccc(Cl)cc4)c(=O)n(Cc4ccc(F)cc4)c3n2)CC1	?	-0.7%
COc1ccc(CN(Cc2ccco2)C(=O)COc2ccc(Cl)cc2C)cc1	-1.6%	-4.2%
COc1cccc(CSc2nc3ccncc3n2CC(=O)Nc2ccc(OC)c(OC)c2OC)c1	9.3%	-11.8%
CCOC(=O)c1sc(NCc2ccco2)c(-c2nc3ccccc3s2)c1N	?	-5.7%
CN(C)c1ccc(C(=O)NCc2ccc3c(c2)CCN3C(=O)c2ccc(Cl)cc2)cc1	-1.6%	5.6%
C[C@@H](C(=O)Nc1ccc2ccccc2c1)[C@@H]1C[C@@]1(C)[C@@H](NS(=O)(=O)c1ccc2ccccc2c1)c1ccccc1	7.94µM*	3.6%
COc1ccc(CNC(=O)C2CCN(S(=O)(=O)c3ccc4c(c3)CCCN4C(C)=O)CC2)cc1	10.2%	-1.3%
COc1ccccc1/C=C/C=C1N=C(/C=C/c2ccc(Cl)cc2)OC/1=O	15.8µM*	-20.9%
O=C(/C(=C(/[O-])c1ccccc1)[n+]1ccccc1)c1ccc([N+](=O)[O-])cc1	-19.4%	-4.6%
Cc1sc2c(c1C)CN(C(C)(C)C)CN2C(=O)c1ccccc1	25.1µM*	-0.6%
COc1ccc(CNC(=O)c2c(Nc3ccc(OC)cc3OC)sc(C(=O)c3ccc(Cl)cc3)c2N)cc1	12.6µM*	-0.4%
O=C(NCCc1cn2ccccc2n1)C1CCCCC1	15.8µM*	-4.3%
SMILES	Cruzain noTriton	Cruzain inh Det
Fc1ccc(Nc2nc(-c3ccoc3)nc3ccccc23)cc1	25.1µM*	-9.8%
O=C(Nc1ccccc1N1CCCC1)c1ccc(Br)o1	-6.0%	-4.0%
CCOc1ccc(CCNC(=O)c2ccc(CS(=O)(=O)Cc3ccccc3Cl)o2)cc1OCC	8.6%	3.1%
CCOC(=O)c1[nH]c(C)c(CCC(=O)NCc2ccc(CC)cc2)c1C	-11.2%	-0.3%
O=C(Cn1c(-c2cccs2)cc2cc(F)ccc21)NCCc1ccc(Cl)cc1	12.6µM*	-1.9%
COC(=O)CN(C#N)c1nc(NC(C)C)nc(OC)n1	20µM*	22.4µM*
Cc1csc2nc(COC(=O)CNC(=O)c3ccccc3Cl)cc(=O)n12	20µM*	25.1µM*
COc1ccc(CNc2nc3c(-c4cccc(C)c4)nnn3c3ccccc23)cc1	-16.9%	-0.2%
COc1ccc(C(C[N+](=O)[O-])c2c(-c3ccccc3)cc3ccccn23)c(OC)c1 (configuration not stated)	?	-6.4%
CSc1ccc(/C=C(/NC(=O)c2ccc(C)cc2)C(=O)Nc2cccc(C)c2)cc1	6.31µM*	-5.8%
Cc1noc(C)c1CSc1nc2ccccc2c(=O)n1-c1ccc(Cl)cc1	20µM*	0.9%
CCNc1sc(C(=O)c2cccs2)c(N)c1C#N	-10.1%	1.1%
CCn1c(=N)c(C(=O)NC2CCCC2)cc2c(=O)n3ccccc3nc21	-0.7%	-9.1%
COc1ccc(-c2noc(CC(=O)Nc3cc(OC)ccc3OC)n2)cc1	3.98µM*	-5.7%
Cc1ccc(S(=O)(=O)N/N=c2\oc3ccccc3cc2C(=O)Nc2cccc(C)c2)cc1	7.94µM*	-1.9%
Cc1ccc(C)c2nc3sc(C(=O)N4CCCc5ccccc54)c(N)c3cc12	3.4%	4.6%
COc1cccc(/C=N/NC(=O)c2ccc(=O)n(C)c2)c1O	-12.2%	-3.2%
Cc1ccccc1C(=O)Nc1sc2c(c1C(=O)N1CCC(C)CC1)CCC(C)C2 (configuration not stated)	16.0%	-2.7%
C=CCNc1ncnc2c1[nH]c1ccc(C)cc12	-18.3%	-20.7%
COc1ccc(C(=O)CCC(=O)Nc2ccccc2C)cc1	-7.3%	0.2%
Cc1ccc2nc(/C(C#N)=C/c3ccc(-c4cccc(Cl)c4)o3)[nH]c2c1	12.6µM*	?
Cc1ccc2nc(CN3CCN(S(=O)(=O)c4ccc(C(C)C)cc4)CC3)oc2c1	-6.8%	-4.8%
CCOC(=O)C1=C(c2ccccc2)NC(=S)NC1c1cc([N+](=O)[O-])ccc1OC (configuration not stated)	25.1µM*	0.4%
Cc1ccc(N2C(=O)c3cccc4c(Oc5ccccc5[N+](=O)[O-])ccc(c34)C2=O)c(C)c1	25.1µM*	-6.9%
CCOc1ccc(NC(=S)N(CCc2c(C)[nH]c3ccc(C)cc23)Cc2ccco2)cc1	3.16µM*	2.9%
SMILES	Cruzain noTriton	Cruzain inh Det
C=CCOc1cccc(/C=N/NC(=O)CN(c2cc(Cl)ccc2OC)S(=O)(=O)c2ccc(C)c([N+](=O)[O-])c2)c1	?	-0.6%
COc1ccc(OC)c(C(=O)COC(=O)CNC(=O)c2ccccc2)c1	12.6µM*	14.1µM*
C[C@@]12CC[C@H]3[C@H](CCC4=CC(=O)CC[C@H]43)[C@H]1CC[C@H]2OC1(O)C(=O)c2ccccc2C1=O	1.4%	-5.0%
Cc1nc(SCC(=O)Nc2ccccc2C(F)(F)F)c(C#N)c(C)c1CC(=O)c1ccc(Br)cc1	-11.9%	-0.6%
Cc1c(C2=CCN(S(=O)(=O)c3ccc(Br)cc3)CC2)c2ccccc2n1C	10µM*	-2.4%
COc1ccccc1NC(=O)C1=C(C)Nc2nc(SCc3ccccc3C)nn2C1CC(C)C (configuration not stated)	-7.2%	-1.7%
N#C/C(=C\c1ccc(O)c(O)c1)C(=O)OCCc1cccs1	5.5%	-20.3%
COc1ccc2c(c1)c(=O)c(S(=O)(=O)c1ccccc1)cn2CC(=O)Nc1ccc(C)c(Cl)c1	20µM*	-4.7%
O=S(=O)(c1ccccc1)N1CCn2c(nc3ccccc32)C1	-13.4%	-7.0%
CC1=C(C(=O)Nc2cccnc2)C(c2ccccc2)n2nc(-c3ccc(O)cc3)nc2N1 (configuration not stated)	-4.2%	-3.4%
Oc1cccc(Cl)c1	-4.9%	0.5%
